The sample as a whole holds a higher share of hits than the screen did.
TDP1 cell CPT: qHTS for Inhibitors of human tyrosyl-DNA phosphodiesterase 1 (TDP1): qHTS in cells in presence of CPT; chicken DT40 Tdp1-/-;hTDP1 cells + 20 nM CPT, ATP luminescence, 48 h; Potency, µM (highest dose often 46.2 µM), for the others: at the top dose activity change, negative = growth inhibition, actives largely listed as inhibitors; 12% of 420,000 active; also: potency is read from the fitted curve at half-maximal effect; nearly all actives have a fitted effect of over 55% in size
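Chicken DT40 Tdp1-/- cells complemented with human TDP1, 400 cells/well, exposed to compounds plus 20 nM camptothecin for at least 48 h at 37 C; viability read as ATP content by CellTiter-Glo luminescence.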
HT1080NT lethal: qHTS for induction of synthetic lethality in tumor cells producing 2HG: qHTS for the HT-1080-NT fibrosarcoma cell line; 1.6% of 360,000 active; HT-1080-NT fibrosarcoma viability, CellTiter-Glo ATP luminescence, 48 h; Potency, µM (series often up to 46.1 µM), without a hit: at the top dose activity, negative = less viability, hits mostly cytotoxic; AID 686970, 2013;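 also: NT is the 2HG producing partner of a matched IDH1 knockdown line; potency is read from the fitted curve at half-maximal effect; 0% = DMSO-treated cells and -100% = media-only wells without cells; nearly all actives have a fitted effect of over 55% in size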
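Read-out is CellTiter-Glo luminescence after 10 minutes at room temperature, following 48 hours' compound treatment of HT-1080-NT cells (750 cells/well, RPMI, 5% FBS, 37 degrees C).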
12-LOX inh: Primary qHTS assay for inhibitors of human arachidonate 12S-lipoxygenase (ALOX12): Round 2. Polyunsaturated fatty acid lipoxygenase ALOX12 (Homo sapiens), P18054. purified 12hLO, xylenol orange hydroperoxide absorbance. Potency, µM (doses to about 108 µM), for inactives: at the highest dose activity change, negative = inhibition, most hits filed as inhibitors. 1.1% of 580,000 active. AID 1671190, 2021; also: potency is read from the fitted curve at half-maximal effect
Target sequence (P18054 whole entry, looked up): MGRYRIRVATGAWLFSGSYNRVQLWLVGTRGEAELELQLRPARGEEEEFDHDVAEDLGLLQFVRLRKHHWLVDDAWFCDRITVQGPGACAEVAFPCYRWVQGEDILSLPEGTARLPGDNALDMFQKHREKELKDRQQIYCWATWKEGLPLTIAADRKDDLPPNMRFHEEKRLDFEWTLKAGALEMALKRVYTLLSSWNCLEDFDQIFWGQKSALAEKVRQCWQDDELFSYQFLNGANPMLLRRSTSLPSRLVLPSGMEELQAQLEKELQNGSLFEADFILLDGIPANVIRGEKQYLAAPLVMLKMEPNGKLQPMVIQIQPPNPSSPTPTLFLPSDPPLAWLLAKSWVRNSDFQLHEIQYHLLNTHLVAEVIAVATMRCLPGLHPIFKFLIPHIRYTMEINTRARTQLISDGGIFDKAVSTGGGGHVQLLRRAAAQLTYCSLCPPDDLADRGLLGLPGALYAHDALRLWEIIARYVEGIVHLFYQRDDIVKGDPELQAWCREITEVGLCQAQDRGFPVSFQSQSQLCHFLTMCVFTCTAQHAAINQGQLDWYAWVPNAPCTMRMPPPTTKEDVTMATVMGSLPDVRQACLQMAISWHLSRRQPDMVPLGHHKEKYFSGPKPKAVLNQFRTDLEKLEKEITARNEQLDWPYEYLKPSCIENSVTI
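Hydroperoxide product was detected by ferrous iron/xylenol orange as the 573 to 405 nm absorbance ratio. Arachidonic acid at 40 uM (final) was turned over for 30 min at room temperature by 150 nM human 12hLO, pH 7.0 Hepes buffer, after 15 min compound preincubation.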
HT1080 IDH1KD tx: qHTS for induction of synthetic lethality in tumor cells producing 2HG: qHTS for the HT-1080-IDH1KD cell line; HT-1080 IDH1 knockdown viability, ATP luminescence, 48 h; Potency, µM (doses to about 46.1 µM), inactives show at the highest dose activity, negative = toxicity, most hits filed as cytotoxic; 2% of 360,000 active; AID 686971, 2013;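 also: potency is read from the fitted curve at half-maximal effect; 0% = DMSO wells and -100% = cell-free medium wells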
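IDH1KD HT-1080 cells, 750/well, RPMI + 5% FBS; compound pinned after 2 h settling; 48 h, 37 °C; CellTiter-Glo luminescence; % activity normalised to DMSO and no-cell wells; curves fitted, classed by r2 and efficacy.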
IL1B secr inh: qHTS for Inhibitors of Inflammasome Signaling: IL-1-beta AlphaLISA Primary Screen | THP-1 LPS/ATP IL-1B secretion, AlphaLISA, 16 h; active compounds read low | activity change, % at 57.5 µM | 4.7% of 360,000 active; in the data active = activity change below about -50%; inconclusive = mostly about -30% to -49%
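THP-1 cells pretreated 1 hr with compounds (up to 57.5 uM final), then stimulated with LPS (250 ng/mL final) plus ATP (1.25 mM final); secreted IL-1B measured by AlphaLISA after 16 hr, decreased signal indicating inhibition.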
TDP1 cell noCPT: qHTS for Inhibitors of human tyrosyl-DNA phosphodiesterase 1 (TDP1): qHTS in cells in absence of CPT; DT40 Tdp1-/- hTDP1 cells, no CPT, ATP luminescence, 48 h; 15% of 420,000 active; Potency, µM (titrated, usually from 46.2 µM), without a hit: at the top dose activity change, negative = growth inhibition, actives largely listed as inhibitors; also: potency is read from the fitted curve at half-maximal effect; nearly all actives have a fitted effect of over 55% in size
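No-CPT arm: Tdp1-/-;hTDP1 DT40 cells (400/well) plus compounds, incubated ≥48 hr at 37 °C. Readout CellTiter-Glo luminescence.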
The depositor's hits bear a star; u = inconclusive; x = not tested or not shown; [ ] = another dose, or the depositor's remark. Unless noted, calls follow the shape of the dose curve; as a rule, active = well fitted curve in the direction sought with a large enough effect; inconclusive = small, poorly fitted or top-dose-only effect, or another doubt; inactive = no such curve, though single readings can be large; an effect the other way counts as inactive or inconclusive. Unless noted, % is scaled to controls: 0 for no effect and ±100 for the full control effect.

SMILES	TDP1 cell CPT	HT1080NT lethal	12-LOX inh	HT1080 IDH1KD tx	IL1B secr inh	TDP1 cell noCPT
CN(C[C@H]1CN2CC[C@H]1C[C@@H]2CNC(=O)c1ccccc1)c1ccccc1	x	x	26%[176 µM]	x	x	x
O=C(NC[C@H]1C[C@@H]2CCN1C[C@@H]2CN1CCN(c2ccc(F)cc2)CC1)c1ccccc1	x	x	45%	x	x	x
Cc1ccc(-c2nc3ccccc3c(=O)n2-c2ncccc2C)cc1	-22%	-8%	0%	-1%	26	u
CC(C)C[C@H]1CN(CCCC[C@H]2CNC(=O)C(=O)N2CCC2CCCCC2)C(=O)C(=O)N1CCC1CCCCC1	u	1%	0%	23µM*	8	21µM*
O=C1CC(CO)CN1 (stereo not drawn)	x	x	-7%	x	x	x
c1cc(N2CCCC3(CCNCC3)C2)ccn1	9.2µM*	x	8%[57.4 µM]	x	x	9.2µM*
CCC(CC)c1cc([C@H]2CN3CC[C@H]2C[C@@H]3CNC(=O)c2ccc(C)cc2)nc(-c2ccncc2)n1	x	x	6%	x	x	x
CCOc1ccc(N2C(=O)/C(=C\c3cccs3)C(=O)NC2=S)cc1	u	u	u	-17%	-99*	u
O=C(NCC(c1ccco1)N1CCCC1)c1cccc(S(=O)(=O)N2CCc3ccccc32)c1 (stereo not drawn)	18µM*	-7%	u	-24%	-10	9.2µM*
CCC(CO)(C(=O)OC1C[N+]2(C)CCC1CC2)c1ccccc1 (stereo not drawn)	-4%	-7%	45µM*	7%	2	-4%
C#CCOCCOCCOCCNc1nc(N2CCN(C(=O)CCCCCCCCCCNC(=O)[C@H]([C@@H](C)CC)n3cc(CCCCN=C(N)N)nn3)CC2)nc(N2CCN(C(=O)CCCCCCCCCCNC(=O)[C@H](CO)n3cc(CCCCCN)nn3)CC2)n1	15µM*	u	x	u	-73*	21µM*
NCCNc1ccc([N+](=O)[O-])c2cccnc12	u	-28%	-18%	-25%	-28	21µM*
COc1cccc(CN(C)C[C@@H]2OCc3ccccc3-c3c(n(C)c4ccccc34)C(=O)N([C@@H](C)CO)C[C@H]2C)c1	-22%	u	-4%	u	-27	u
Cc1ccc(-n2c(/C=C/c3cccc4ccccc34)nc3ccccc3c2=O)cc1	u	x	5%	x	x	21µM*
Cc1nc2cc(-c3ccc(Cl)cc3)nn2c(C)c1CCC(=O)N1CCC2(CC1)OCCO2	23µM*	-4%	u	11%	35	21µM*
Cc1ccccc1C(=O)Nc1ccc(C(=O)OCc2cc(=O)n3nc(C4CC4)sc3n2)cc1	21µM*	x	-34%	x	x	u
CN(C)C(=O)Oc1cccc(NC(=O)c2ccccc2C(F)(F)F)c1	-4%	18%	142%	20%	15	-1%
CCN(CC)P(=S)(c1c(C)nc2ccccn12)c1c(C)nc2ccccn12	26µM*	-12%	-27%	u	32	u
Oc1cc[c]([Hg][Cl])cc1	0.3µM*	x	x	x	x	0.27µM*
CC(C)(C)CN1CCC2(CN[S+](=O)([O-])c3cccnc3O2)C1 (stereo not drawn)	x	x	1%[6.33 µM]	x	x	x
Cn1nc(C2CCCCC2)cc1[C@H]1CN2CC[C@H]1C[C@@H]2CNS(C)(=O)=O	x	x	30%[176 µM]	x	x	x
CCCCCCn1c(O)c(C=NC2CCN(Cc3ccccc3)CC2)c(=O)[nH]c1=O	21µM*	-5%	0%	-4%	-28	10µM*
